Shown are actives, neighbours in structure and some others; about 5.7% of the full set was active somewhere.
hgDAF-12 ag – H. glycines DAF-12 receptor agonists, primary screen, cell-based, luminescence, HEK293, GAL4 fusion, UAS-luciferase. AID 687014, 2013. Nuclear hormone receptor DAF-12 (Heterodera glycines), GAL4 fusion. activation, % at 6.8 µM. HEK293 GAL4-hgDAF12 UAS-luciferase reporter, agonist luminescence; normalized to butyrate control. 1.8% of 370,000 active;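 active = activation above a cutoff set at the mean of all screened compounds plus 3 SD, cut at about 10% in these data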;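 note: 0% = DMSO wells and 100% = sodium butyrate wells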
AHR act – AHR activators, primary screen, cell-based, luminescence, luciferase reporter, human. activation, % at 5 µM. AHR-responsive luciferase reporter cells. 2.5% of 320,000 active; in the data active = activation above about 47%;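 note: 0% = vehicle wells and 100% = reference agonist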
ssDAF-12 act – S. stercoralis DAF-12 nuclear receptor activators, primary screen, cell-based, luminescence, HEK293, GRIP1 co-expression, lit1-tk-luc; Nuclear hormone receptor DAF-12 (Strongyloides stercoralis); HEK293 ssDAF-12/GRIP1 lit1-tk-luc reporter; % of 3 µM dafachronic acid response; activation, % at 6.8 µM; 1% of 370,000 active; AID 652126, 2013;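 active = activation above the mean over all tested compounds plus 3 SD, cut at about 0.9% in these data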;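 note: 0% = DMSO-only wells and 100% = 3 µM delta7-dafachronic acid wells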
DAX1 inh-1 – DAX1 (NR0B1) inhibitors on StAR promoter, primary screen, cell-based, luminescence, SF-1 (NR5A1), full-length DAX-1; AID 652010, 2013; 1.1% of 370,000 active; inhibition, % at 6.8 µM; HEK293T StAR-luciferase reporter, SF-1/DAX-1 repression relief;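 active = inhibition above the mean over all tested compounds plus 3 SD, cut at about 3.6% in these data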;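 note: 0% = DAX-1 cells with DMSO and 100% = cells lacking DAX-1 with DMSO; higher inhibition means more luminescence from relief of DAX-1 repression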
DAX1 inh-2 – DAX1 (NR0B1) inhibitors, primary screen, cell-based, HEK293, Gal4-DAX1, luciferase luminescence | Nuclear receptor subfamily 0 group B member 1 (Homo sapiens), P51843 | HEK293 Gal4-DAX1 luciferase reporter | inhibition, % at 6.75 µM | 0.99% of 340,000 active;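 active = inhibition above the mean over all tested compounds plus 3 SD, cut at about 4.2% in these data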;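 note: 0% = DAX1-transfected cells with DMSO and 100% = empty-vector control cells with DMSO; inhibition shows as a rise in luminescence from relieved DAX1 repression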
hcDAF-12 act – H. contortus DAF-12 nuclear receptor activators, primary screen, cell-based, luminescence, HEK293, lit1-tk-luc reporter. activation, % at 6.8 µM. 1.4% of 370,000 active. AID 652067, 2013. HEK293 hcDAF-12 lit1-tk-luc reporter; 0% DMSO, 100% Δ7-dafachronic acid;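 active = activation above the mean of all tested compounds plus 3 SD, cut at about 5.5% in these data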;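 note: 100% = response to 3 µM Δ7-dafachronic acid high control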
* = called active by the depositor; / = no result shown.

SMILES	hgDAF-12 ag	AHR act	ssDAF-12 act	DAX1 inh-1	DAX1 inh-2	hcDAF-12 act
O=C1C(Cc2ccccc2)Nc2ncnc(N3CCCCC3)c2N1Cc1ccccc1 (stereo not drawn)	0	0	-1	0	0	-2
COc1cccc(/C=C2\CCC(C3CCCC3)C2=O)c1OC (stereo not drawn)	13*	1	-1	2	2	4
CCCn1nnnc1NCc1ccc(N(CC)CC)cc1	-3	12	-1	-1	0	-2
COC(=O)[C@@]12C[C@@H](CC(=O)NCc3ccc(OC)c(OC)c3)C(=O)N(Cc3cccc4ccccc34)C1=CCC(C)(C)C2	-2	/	-1	-1	/	-2
CC(/C=C/c1ccccc1F)=N\NC(=O)c1cccc(F)c1	12*	3	-1	3	2	0
COc1ccc(C(CNC(=O)c2cccc(NS(=O)(=O)c3ccc(C)c(F)c3)c2)N2CCOCC2)cc1 (stereo not drawn)	0	-1	-1	-2	0	0
O=C(NCc1ccccc1Cl)C1CCN(c2cnccn2)CC1	-3	3	-2	0	1	0
Cc1nc2ccccc2n(CC(=O)Nc2cc(Cl)cc(Cl)c2)c1=O	4	0	-1	0	1	1
CC(C)N1CCC2(CC1)Oc1ccc(Br)cc1C1CC(c3cccnc3)=NN12 (stereo not drawn)	2	37	0	1	2	2
O=C(NCC(c1ccco1)N1CCCC1)c1cc2ccccc2s1 (stereo not drawn)	3	14	0.9*	1	1	1
Cc1ccc2nc(=O)c(NNc3ccccc3)cnc2c1	6	45	1.0*	1	0	0
CCOC(=O)c1ccc2nc(Nc3nc4ccc(F)cc4s3)sc2c1	-10	-10	-2	-2	-4	-1
Cc1cccn2cc(-c3ccccc3)nc12	13*	38	1.1*	3	3	5
CC(=Nc1ccccc1)C1=C(O)CCCC1=O	-1	-2	-1	0	5.2*	1
COc1ccc(NC(=O)c2ccc(Br)o2)cc1	9	3	0	1	1	0
C[n+]1ccc(/C=C/c2ccccc2O)c2ccccc21	-2	63*	-2	0	0	6.5*
COc1ccccc1NC(=O)c1nc(S(=O)(=O)Cc2ccccc2)ncc1Cl	-1	60*	-1	2	0	1
CC1=C(C(=O)NC(C)CCc2ccccc2)C2(CCC(C)CC2)OC1=O (stereo not drawn)	-1	0	-1	0	5.1*	1
CC(=O)Nc1ccc2nc(-c3ccc(Br)o3)[nH]c2c1	11*	33	0	1	-1	2
O=C(COc1ccccc1)NCC(=O)N/N=C/c1ccc(O)cc1O	-1	0	0	-1	7.1*	2
O=C(NCCCn1ccnc1)c1noc2c1CCc1ccccc1-2	-2	29	-1	0	-1	-1
COc1ccc(Cc2nc(=S)[nH][nH]2)cc1Br	-2	3	-2	-1	4.5*	-2
Oc1ccc(-c2nnc(SCc3ccccc3)o2)cc1	11*	1	-1	1	2	5
O=C(Nc1ccc2c(c1)OCCO2)c1cccc(Cl)c1Cl	12*	21	0	2	3	4
COCCNC(=O)C1(C)CCCN(C(=O)c2ccc(F)cc2Cl)C1 (stereo not drawn)	5	/	-1	1	/	0

Source: PubChem
